Many of the other results were omitted from the sample, so hits are more common in it than they were.
NTMT1 inh: blocks human N-terminal methyltransferase 1 activity | Q9BV86 | Potency, µM (titrated, usually from 114 µM), for inactives: top-dose activity change, negative = inhibition, usual class: inhibitors | NTMT1 MTase-Glo SAH luminescence, purified enzyme | actives 2.5% (n = 59,000) | AID 1645870;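 also: potency is read from the fitted curve at half-maximal effect; plate controls were DMSO vehicle for no effect and no enzyme for full effect; nearly all actives have a fitted effect of over 65% in size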
DYRK1A inh-1: blocks recombinant human DYRK1A kinase activity | shares compounds with NTMT1 inh | recombinant DYRK1A, Kinase-Glo ATP depletion luminescence | Potency, µM (doses to about 76.9 µM), for the others: at the highest dose activity change, negative = inhibition, actives largely listed as inhibitors | actives 80% (n = 100)
CLK4 RBC: blocks human CLK4 kinase in radiometric assay. shares compounds with NTMT1 inh. Reaction Biology kinase assay, 10 uM ATP. Potency, µM, usual class: inhibitors. actives 100% (n = 65); calls by dose curve
DYRK1A inh-2: DYRK1A kinase inhibition | shares compounds with NTMT1 inh | Reaction Biology kinase assay, 10 uM ATP | Potency, µM, most hits filed as inhibitors | actives 90% (n = 65) | AID 504424;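 active = compounds that showed inhibition of Dyrk1a and received a fitted potency; inactive = compounds that showed no inhibition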
CLK2 inh: CLK2 kinase inhibition; shares compounds with NTMT1 inh; Reaction Biology kinase assay, 10 uM ATP; Potency, µM, most hits filed as inhibitors; actives 90% (n = 65);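 active = compound that inhibits Clk2 kinase in the dose series, with an IC50 potency reported; inactive = no inhibition seen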
CLK3 RBC: blocks human CLK3 kinase activity. shares compounds with NTMT1 inh. recombinant CLK3 kinase assay, 10 uM ATP. Potency, µM, usual class: inhibitors. actives 40% (n = 65). AID 504428;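 active = compounds that inhibited Clk3 enough in the ten-dose series to give a half-maximal potency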
DYRK1B RBC: blocks human DYRK1B kinase activity | Recombinant Dyrk1b kinase assay, 10 uM ATP | Potency, µM, hits mostly inhibitors | actives 80% (n = 65) | shares compounds with NTMT1 inh;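 active = compounds whose dose response shows an inhibitor phenotype against the kinase Dyrk1b; inactive = compounds showing no inhibitor phenotype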
Target sequence (Q9Y463 whole entry, looked up): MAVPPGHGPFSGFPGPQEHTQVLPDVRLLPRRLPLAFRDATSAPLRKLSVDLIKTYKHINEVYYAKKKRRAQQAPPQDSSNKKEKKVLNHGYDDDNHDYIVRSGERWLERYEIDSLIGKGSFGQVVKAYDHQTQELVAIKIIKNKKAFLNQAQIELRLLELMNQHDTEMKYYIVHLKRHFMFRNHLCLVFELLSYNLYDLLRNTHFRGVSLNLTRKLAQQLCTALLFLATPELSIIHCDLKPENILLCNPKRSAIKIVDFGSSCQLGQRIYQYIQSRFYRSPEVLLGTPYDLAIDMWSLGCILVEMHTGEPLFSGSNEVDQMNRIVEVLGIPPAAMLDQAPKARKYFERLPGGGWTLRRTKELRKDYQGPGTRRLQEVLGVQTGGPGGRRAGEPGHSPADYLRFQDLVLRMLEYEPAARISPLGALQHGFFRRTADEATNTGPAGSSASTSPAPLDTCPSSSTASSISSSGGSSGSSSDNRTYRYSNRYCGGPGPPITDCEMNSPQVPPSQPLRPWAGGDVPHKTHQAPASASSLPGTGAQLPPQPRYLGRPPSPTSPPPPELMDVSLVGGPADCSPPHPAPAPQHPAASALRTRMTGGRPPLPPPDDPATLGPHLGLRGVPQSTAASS
CLK1 inh: CLK1 kinase inhibition; shares compounds with NTMT1 inh; recombinant Clk1 kinase assay, 10 uM ATP; Potency, µM, actives largely listed as inhibitors; actives 90% (n = 65);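 active = compounds that block the splicing kinase Clk1 enough to give a fitted half-inhibition concentration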
Starred values were filed as active, the others as inactive; i = inactive; ? = inconclusive; / = not tested or not shown; [ ] = dose if it differs, or a comment. Unless noted, calls follow the shape of the dose curve; as a rule, active = well fitted inhibition curve with a large enough effect; inconclusive = small, poorly fitted or top-dose-only effect; inactive = flat fitted curve, though single readings scatter.

SMILES | NTMT1 inh | DYRK1A inh-1 | CLK4 RBC | DYRK1A inh-2 | CLK2 inh | CLK3 RBC | DYRK1B RBC | CLK1 inh
Nc1nc(O)c(C2=C3C(=Nc4ccccc43)C(=O)NCC2)[nH]1 | 24%[57.5 µM] | / | / | / | / | / | / | /
c1csc(CNc2ncnc3ccc(-c4ccoc4)cc23)c1 | ? | 1.5µM* | / | / | / | / | / | /
COc1cc(/C=C/C(=O)OC(C)(C)C(OC2OC(CO)C(O)C(O)C2O)C(=O)OCc2ccc(OC3OC(CO)C(O)C(O)C3O)cc2)ccc1O (stereo not given) | -12%[12.6 µM] | / | / | / | / | / | / | /
Cc1occc1CNc1ncnc2ccc(-c3ccc4c(c3)OCO4)cc12 | ? | 0.092µM* | 0.047* | 0.057µM* | 2.7µM* | 6.5µM* | 0.43µM* | 0.086µM*
Cc1ccc(CNc2ncnc3ccc(-c4ccc5c(c4)OCO5)cc23)s1 | 0%[57.5 µM] | 0.52µM* | 0.12* | 1.2µM* | 15µM* | i | 15µM* | 0.89µM*
Cc1cccc(CNc2ncnc3ccc(-c4ccc5c(c4)OCO5)cc23)c1 | 5%[57.5 µM] | / | / | / | / | / | / | /
c1nc(OCc2cnc[nH]2)c2cc(-c3ccc4c(c3)OCO4)ccc2n1 | -10% | 8.2µM* | / | / | / | / | / | /
CC(C)(C)c1ccc(C(=O)Nc2ccc(-c3nc4ccccc4[nH]3)cc2)cc1 | 5% | / | / | / | / | / | / | /
CC(C)=C1CC2C(CCC2(C)O)C(C)(O)CC1=O (stereo not given) | 4%[57.5 µM] | / | / | / | / | / | / | /
c1csc(CNc2ncnc3cc(-c4ccc5c(c4)OCO5)ccc23)c1 | -27% | / | / | / | / | / | / | /
c1nc(NCc2ccoc2)c2cc(-c3ccc4c(c3)OCO4)ccc2n1 | ? | 0.092µM* | 0.038* | 0.13µM* | 0.88µM* | 4.7µM* | 0.94µM* | 0.11µM*
Cc1cc(C)nc(NCc2ccc(O)c3ncccc23)c1 | -4% | / | / | / | / | / | / | /
c1c[nH]c(CNc2ncnc3ccc(-c4ccc5c(c4)OCO5)cc23)n1 | -12% | 0.37µM* | 0.034* | 0.15µM* | 3.6µM* | 15µM* | 1.1µM* | 0.19µM*
Cc1ccsc1CNc1ncnc2ccc(-c3ccc4c(c3)OCO4)cc12 | -12% | 0.082µM* | 0.035* | 0.035µM* | 2.2µM* | 6.6µM* | 0.51µM* | 0.069µM*
CC1CCC2(NC1)OC1C(=O)C3C4CCC5CC(O[C@@H]6O[C@H](CO)[C@@H](O)[C@H](O)[C@H]6O[C@@H]6O[C@@H](C)[C@H](O)[C@@H](O)[C@H]6O)CCC5(C)C4CCC3(C)C1C2C (stereo not given in full) | -2%[12.6 µM] | / | / | / | / | / | / | /
Cc1ccc(OCCn2c(CCNC(=O)Cc3ccccc3F)nc3ccccc32)cc1 | -18%[57.5 µM] | / | / | / | / | / | / | /

Screening data deposited in PubChem by National Center for Advancing Translational Sciences (NCATS).
